Experimental findings from PubChem BioAssay (NCATS) are described below.

Structures are written as SMILES. Where “and” joins values, the source holds several entries; their conditions need not be identical. Equal entries are not always repeated. Values without a mark were called inactive. Inconclusive results are not listed. Some structures have more than one record in an assay (separate samples or runs), and their calls can disagree. Calls of active or inactive are those of the source. Unless noted, calls follow the shape of the dose curve; as a rule, active = well fitted curve in the direction sought with a large enough effect; inconclusive = small, poorly fitted or top-dose-only effect, or another doubt; inactive = no such curve, though single readings can be large; an effect the other way counts as inactive or inconclusive.

Test [1] has as its system CASKI. As to the kind of experiment: Primary qHTS to identify gynecologic anti-cancer compounds using libraries of approved drugs and bioactive compounds (AID 1345084). Also: % is scaled to controls: 0 for no effect and ±100 for the full control effect; nearly all actives have a fitted effect of over 55% in size. The following applies: Gynecologic cancer cell panel viability, ATPlite luminescence, 48 h; series mostly up to 57.5 µM. The procedure, abridged: (§1)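 Luminescence from the ATPlite ATP-monitoring reagent indicates viable cell number; lower signal means cytotoxicity. Cells received compound 16 h after seeding and were exposed for 48 h across five concentrations.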

For test [2], the system named is Es-2. Described as above. The following applies: Gynecologic cancer cell panel viability, ATPlite luminescence, 48 h; series mostly up to 57.5 µM. Put shortly:
as §1

The test system of test [3] is HeLa. The description is as above. The conditions noted are these: Gynecologic cancer cell panel viability, ATPlite luminescence, 48 h; series mostly up to 57.5 µM. The procedure, abridged: as §1
Test [4] has as its system Hek293T. Described as above. The following applies: Gynecologic cancer cell panel viability, ATPlite luminescence, 48 h, control line for the selectivity index; series mostly up to 57.5 µM. Put shortly: as §1
Test [5] concerns JEG-3. Described as above. The following applies: Gynecologic cancer cell panel viability, ATPlite luminescence, 48 h; series mostly up to 57.5 µM. Put shortly: as §1
In test [6] the test system is OV90. Described as above. The conditions noted are these: Gynecologic cancer cell panel viability, ATPlite luminescence, 48 h; series mostly up to 57.5 µM. The procedure, abridged:
as §1

The test system of test [7] is PA-1. The description is as above. The following applies: Gynecologic cancer cell panel viability, ATPlite luminescence, 48 h; series mostly up to 57.5 µM. The procedure, abridged: as §1
In test [8] the test system is SKOV3. Described as above. The conditions noted are these: Gynecologic cancer cell panel viability, ATPlite luminescence, 48 h; series mostly up to 57.5 µM. Put shortly:
as §1

The test system of test [9] is Tov-21-G. Described as above. The conditions noted are these: Gynecologic cancer cell panel viability, ATPlite luminescence, 48 h; series mostly up to 57.5 µM. The procedure, abridged: as §1
The test system of test [10] is Tov112D. The description is as above. The conditions noted are these: Gynecologic cancer cell panel viability, ATPlite luminescence, 48 h; series mostly up to 57.5 µM. The procedure, abridged: as §1
Test [11] can be described thus: Drug repurposing screens with cells derived from glioblastoma tumor samples (AID 1345199). Also: nearly all actives have a fitted effect of over 40% in size. Also: potency is read from the fitted curve at half-maximal effect. As to activity, negative = cell killing: % is scaled to controls: 0 for no effect and ±100 for the full control effect. The conditions noted are these: GBM patient neurospheres viability, ATP luminescence, 48 h. The procedure, abridged: (§2)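 Four patient lines of CD133+ GBM neurospheres were screened at several concentrations; hits were retested in those lines plus three slower-growing GBM lines, using 48-hour treatment and ATP-based viability.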

The test system of test [12] is astro. The description is as above. The conditions noted are these: viability, ATP luminescence, 48 h; series mostly up to 45.9 µM. The procedure, abridged:
as §2

Test [13] can be described thus: qHTS assay for small molecule activators of the human pregnane X receptor (PXR) signaling pathway (AID 720659; call rule not given here; also: 0% is about no effect).
Test [14] addresses Nuclear receptor subfamily 1 group I member 2 (Rattus norvegicus) (UniProt Q9R1A7). Put plainly: qHTS assay for small molecule activators of the rat pregnane X receptor (rPXR) signaling pathway (AID 651751; call rule not given here; also: 0% is about no effect). The following applies: rPXR reporter cells, luciferase (One-Glo), 24 h.
Setting [15] is: at 45.9 µM (top of the series), tumour line B.
[16] abbreviates: at 45.9 µM (top of the series), tumour line D.
[17] abbreviates: at 46 µM (top of the series), tumour line A.
[18] abbreviates: at 46.1 µM (top of the series), tumour line C.

Nuclear receptor subfamily 1 group I member 2 (Rattus norvegicus), sequence (Q9R1A7 whole entry, looked up): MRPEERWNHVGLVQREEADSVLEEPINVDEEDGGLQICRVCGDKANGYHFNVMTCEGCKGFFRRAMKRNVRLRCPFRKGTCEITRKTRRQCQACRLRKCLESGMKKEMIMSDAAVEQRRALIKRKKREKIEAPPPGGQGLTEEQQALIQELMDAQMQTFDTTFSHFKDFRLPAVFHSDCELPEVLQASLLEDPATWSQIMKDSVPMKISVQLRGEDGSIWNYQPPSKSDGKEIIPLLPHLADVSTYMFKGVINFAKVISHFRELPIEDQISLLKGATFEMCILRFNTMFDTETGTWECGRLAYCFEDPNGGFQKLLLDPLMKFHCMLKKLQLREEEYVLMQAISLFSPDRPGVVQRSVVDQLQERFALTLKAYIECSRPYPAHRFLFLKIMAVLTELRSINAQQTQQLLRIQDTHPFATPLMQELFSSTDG

With `CCC1(c2ccccc2)C(=O)NCNC1=O`, the Potency result in test [1], in test [2], in [3], in test [4], in [5] and in [6] was “inactive” each time. Moreover, the Potency entry in [7], in test [8], in test [9], in [10] and in test [12] was “inactive” in each case. The activity, negative = cell killing in test [11] (setting [15]) is -7.45%; in [11] (setting [16]) it was 9.05%; in test [11] (setting [17]), -15.2%; in test [11] (setting [18]) it was -6.01%. Besides, the outcome in test [13] was inactive.

For `NCCS(=O)(=O)O`, the Potency result in [1], in test [2], in test [3], in [4], in [5] and in test [6] was “inactive” in each case. The Potency result in test [7], in [8], in test [9], in test [10] and in [12] was “inactive” throughout. The activity, negative = cell killing in test [11] (setting [15]) is -27.3%; in test [11] (setting [16]), -0.425%; in [11] (setting [17]), 17.9%; in [11] (setting [18]), -20.3%.

Take `Cc1ccc(C(=O)Nc2ccc(S(=O)(=O)O)c3cc(S(=O)(=O)O)cc(S(=O)(=O)O)c23)cc1NC(=O)c1cccc(NC(=O)Nc2cccc(C(=O)Nc3cc(C(=O)Nc4ccc(S(=O)(=O)O)c5cc(S(=O)(=O)O)cc(S(=O)(=O)O)c45)ccc3C)c2)c1`: the Potency result in test [1], in test [2], in test [3], in test [4], in test [5] and in [6] was “inactive” each time. Also, the Potency entry in test [7], in test [8], in test [9], in test [10] and in [12] was “inactive” in each case. Moreover, the activity, negative = cell killing in test [11] (setting [15]) was -18.8%; in [11] (setting [16]) it was -0.172%; in test [11] (setting [17]), -24.3%; in test [11] (setting [18]), -24.1%.

For the compound `Nc1nnc(-c2cccc(Cl)c2Cl)c(N)n1`, the Potency result in [1], in test [2], in test [3], in test [4], in [5] and in test [6] was “inactive” throughout. Besides, the Potency entry in [7], in test [8], in [9], in [10] and in test [12] was “inactive” throughout. Besides, the activity, negative = cell killing in test [11] (setting [15]) was -10.9%; in [11] (setting [16]), -13.4%; in test [11] (setting [17]), -13.9%; in [11] (setting [18]) it was -25.4%.

Turning to `Cn1c(=O)c2[nH]cnc2n(C)c1=O`, the Potency entry in test [1], in test [2], in test [3], in test [4], in test [5] and in test [6] was “inactive” in each case. The Potency result in test [7], in [8], in test [9], in test [10] and in test [12] was “inactive” throughout. Besides, the activity, negative = cell killing in [11] (setting [15]) was -8.57%; in test [11] (setting [16]), -12.3%; in test [11] (setting [17]), -8.84%; in test [11] (setting [18]), -5.36%. Moreover, the max response in test [14] is 5.46%. For the same compound, in [13], the compound was classed as inactive.

With `CN1CCC(=C2c3ccccc3CC(=O)c3sccc32)CC1`, the Potency entry in [1], in test [2], in [3], in [4], in test [5] and in test [6] was “inactive” each time. The Potency result in [7], in test [8], in test [9] and in test [10] was “inactive” throughout. Moreover, the activity, negative = cell killing in test [11] (setting [18]) is -13.4%. In addition, the results for the Potency in [11] (tumour line A) and in test [11] (tumour line D) were 14.1 µM (active) and 12.6 µM (active), respectively.

For `CC(C)NCC(O)COc1ccc(CCOCC2CC2)cc1` (stereo not drawn), the Potency result in test [1], in test [2], in test [3], in test [4], in test [5] and in test [6] was “inactive” throughout. Moreover, the Potency entry in [7], in [8], in test [9], in test [10] and in test [12] was “inactive” throughout. The activity, negative = cell killing was -17.4% in [11] (setting [15]), -21.3% in [11] (setting [16]) and -27.5% in [11] (setting [18]). Besides, in test [11] (tumour line A), the Potency was 17.8 µM (active).

In the case of `CN(C)C(=N)N=C(N)N`, the Potency result in test [1], in [2], in test [3], in [4], in test [5] and in test [6] was “inactive” each time. The Potency result in test [7], in test [8], in [9], in test [10] and in [12] was “inactive” in each case. Besides, the activity, negative = cell killing in test [11] (at 20 µM (top of the series), tumour line C) was -29.3%; in [11] (at 21.2 µM (top of the series), tumour line B), -4.74%; in test [11] (at 21.2 µM (top of the series), tumour line D), -25.1%; in test [11] (at 21.3 µM (top of the series), tumour line A), -0.697%.

In the case of `CC[N+](CC)(CC)CCOc1cccc(OCC[N+](CC)(CC)CC)c1OCC[N+](CC)(CC)CC`, the Potency result in test [1], in test [2], in test [3], in [4], in [5] and in test [6] was “inactive” throughout. The Potency result in [7], in test [8], in [9], in test [10] and in [12] was “inactive” throughout. For the same compound, the activity, negative = cell killing in [11] (setting [15]) was -15.6%; in test [11] (setting [16]), -21.5%; in test [11] (setting [17]), -28%; in test [11] (setting [18]), -0.854%.

`CCOC(=O)Nc1ccc(NCc2ccc(F)cc2)nc1N`: the Potency result in test [1], in test [2], in test [3], in test [4], in test [5] and in test [6] was “inactive” each time. Moreover, the Potency result in test [7], in test [8], in test [9], in [10] and in [12] was “inactive” each time. Besides, the activity, negative = cell killing in test [11] (setting [15]) was -10.5% and -16.1%; in test [11] (setting [16]), -21.3% and 3.4%; in test [11] (setting [18]), 4.51%. Moreover, the Potency in test [11] (tumour line A) is 10 µM (active).

As for `Cn1c(=O)c2c(ncn2C)n(C)c1=O`, the Potency result in [1], in [2], in test [3], in [4], in test [5] and in [6] was “inactive” in each case. For the same compound, the Potency entry in test [7], in test [8], in test [9], in test [10] and in test [12] was “inactive” in each case. For the same compound, the activity, negative = cell killing in [11] (setting [15]) was -15%; in [11] (setting [16]), -11.6%; in test [11] (setting [17]), -31.4%; in test [11] (setting [18]) it was -0.268%. Also, the max response in [14] is 0.943% and 1.54%. For the same compound, the compound was classed as inactive in test [13].

As for `CC(=O)OCC(CCn1cnc2cnc(N)nc21)COC(C)=O`, the Potency entry in [1], in test [2], in test [3], in test [4], in [5] and in [6] was “inactive” throughout. The Potency entry in [7], in test [8], in [9], in test [10] and in test [12] was “inactive” throughout. The activity, negative = cell killing was -16.1% in test [11] (setting [15]), -3.4% in test [11] (setting [16]), -17.2% in [11] (setting [17]) and -0.294% in test [11] (setting [18]).
